Assay results from ChEMBL document CHEMBL1961873, “Compounds: GSK PKIS; Assays: Nanosyn kinase panel” (2012).

How the values were obtained:
[1] = target: T1, Inhibitor of nuclear factor kappa-B kinase subunit epsilon (Homo sapiens) (UniProt Q14164); settings: at 1 µM;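 further: reported values are averaged percent inhibition figures against human IKKε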
T1 sequence (whole entry): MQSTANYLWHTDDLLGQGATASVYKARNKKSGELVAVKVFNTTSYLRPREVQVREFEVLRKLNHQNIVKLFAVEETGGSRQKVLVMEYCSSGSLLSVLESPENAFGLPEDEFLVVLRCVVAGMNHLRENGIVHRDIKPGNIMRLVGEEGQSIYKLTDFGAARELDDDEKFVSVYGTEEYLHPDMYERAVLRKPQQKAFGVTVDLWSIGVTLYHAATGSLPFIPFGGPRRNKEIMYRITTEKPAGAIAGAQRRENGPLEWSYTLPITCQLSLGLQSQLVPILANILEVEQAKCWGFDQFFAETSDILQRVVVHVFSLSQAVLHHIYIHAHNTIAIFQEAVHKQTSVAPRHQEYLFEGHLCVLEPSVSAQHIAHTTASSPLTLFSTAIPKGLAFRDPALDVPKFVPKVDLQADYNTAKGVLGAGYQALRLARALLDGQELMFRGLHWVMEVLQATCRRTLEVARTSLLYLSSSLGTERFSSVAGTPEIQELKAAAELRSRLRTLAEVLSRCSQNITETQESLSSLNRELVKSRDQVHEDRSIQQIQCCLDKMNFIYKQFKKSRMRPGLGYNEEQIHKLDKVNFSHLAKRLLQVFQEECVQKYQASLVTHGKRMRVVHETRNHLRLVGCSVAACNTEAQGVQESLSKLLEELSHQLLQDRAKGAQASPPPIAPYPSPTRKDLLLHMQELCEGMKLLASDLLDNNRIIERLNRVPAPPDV

[2] = target: T2, Serine/threonine-protein kinase Nek1 (Homo sapiens) (UniProt Q96PY6); settings: at 0.1 µM
T2 sequence (whole entry): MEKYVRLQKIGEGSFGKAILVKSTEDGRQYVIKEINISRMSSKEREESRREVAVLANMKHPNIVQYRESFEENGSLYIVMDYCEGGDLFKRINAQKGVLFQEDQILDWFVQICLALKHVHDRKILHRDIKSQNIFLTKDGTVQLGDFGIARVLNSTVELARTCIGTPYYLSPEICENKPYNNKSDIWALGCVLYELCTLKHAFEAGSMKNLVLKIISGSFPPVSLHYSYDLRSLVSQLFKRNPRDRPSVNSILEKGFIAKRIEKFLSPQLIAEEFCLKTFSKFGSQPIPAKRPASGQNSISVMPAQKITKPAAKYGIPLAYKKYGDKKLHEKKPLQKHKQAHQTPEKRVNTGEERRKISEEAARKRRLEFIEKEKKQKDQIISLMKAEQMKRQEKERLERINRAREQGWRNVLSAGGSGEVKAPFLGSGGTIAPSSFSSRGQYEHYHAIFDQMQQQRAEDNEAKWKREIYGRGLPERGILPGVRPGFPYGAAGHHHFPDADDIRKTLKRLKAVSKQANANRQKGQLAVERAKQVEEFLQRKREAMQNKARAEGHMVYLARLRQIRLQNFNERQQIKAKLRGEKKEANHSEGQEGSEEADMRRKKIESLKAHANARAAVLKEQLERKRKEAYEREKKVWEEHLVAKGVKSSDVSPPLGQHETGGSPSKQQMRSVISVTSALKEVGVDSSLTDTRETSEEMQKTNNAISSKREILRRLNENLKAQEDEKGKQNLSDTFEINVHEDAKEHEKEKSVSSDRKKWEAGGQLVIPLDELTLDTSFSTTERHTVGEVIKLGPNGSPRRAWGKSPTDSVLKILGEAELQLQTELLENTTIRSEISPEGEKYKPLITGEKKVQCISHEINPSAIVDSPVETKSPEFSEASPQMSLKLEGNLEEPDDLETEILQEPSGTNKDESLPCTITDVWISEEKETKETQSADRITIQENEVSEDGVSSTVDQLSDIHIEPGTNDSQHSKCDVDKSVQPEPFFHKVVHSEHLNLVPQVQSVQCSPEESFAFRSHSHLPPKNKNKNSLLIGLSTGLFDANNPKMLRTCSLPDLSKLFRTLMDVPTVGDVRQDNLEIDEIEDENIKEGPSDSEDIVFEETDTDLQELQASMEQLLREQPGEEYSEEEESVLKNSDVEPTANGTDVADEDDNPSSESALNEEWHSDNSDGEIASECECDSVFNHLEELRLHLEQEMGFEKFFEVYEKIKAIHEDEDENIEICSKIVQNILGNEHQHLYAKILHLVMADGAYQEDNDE

[3] = target: T2, Serine/threonine-protein kinase Nek1 (Homo sapiens); settings: at 1 µM
[4] = target: T3, Serine/threonine-protein kinase Nek2 (Homo sapiens) (UniProt P51955); settings: at 0.1 µM
T3 sequence (whole entry): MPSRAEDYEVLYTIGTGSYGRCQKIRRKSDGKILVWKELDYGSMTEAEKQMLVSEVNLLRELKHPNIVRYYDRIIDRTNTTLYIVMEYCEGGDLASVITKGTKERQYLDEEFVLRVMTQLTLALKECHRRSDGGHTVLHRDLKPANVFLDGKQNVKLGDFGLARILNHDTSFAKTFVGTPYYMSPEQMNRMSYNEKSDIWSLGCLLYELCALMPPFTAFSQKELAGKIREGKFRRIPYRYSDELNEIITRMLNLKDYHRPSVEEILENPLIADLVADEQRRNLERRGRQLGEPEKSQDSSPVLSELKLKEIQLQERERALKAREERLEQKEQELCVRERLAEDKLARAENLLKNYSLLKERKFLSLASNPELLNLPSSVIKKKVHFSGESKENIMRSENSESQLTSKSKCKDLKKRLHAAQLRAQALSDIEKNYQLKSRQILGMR

[5] = target: T3, Serine/threonine-protein kinase Nek2 (Homo sapiens); settings: at 1 µM
[6] = target: Serine/threonine-protein kinase Nek6 (Homo sapiens) (UniProt Q9HC98); settings: at 0.1 µM
Sequence of Serine/threonine-protein kinase Nek6 (Homo sapiens) (Q9HC98 whole entry): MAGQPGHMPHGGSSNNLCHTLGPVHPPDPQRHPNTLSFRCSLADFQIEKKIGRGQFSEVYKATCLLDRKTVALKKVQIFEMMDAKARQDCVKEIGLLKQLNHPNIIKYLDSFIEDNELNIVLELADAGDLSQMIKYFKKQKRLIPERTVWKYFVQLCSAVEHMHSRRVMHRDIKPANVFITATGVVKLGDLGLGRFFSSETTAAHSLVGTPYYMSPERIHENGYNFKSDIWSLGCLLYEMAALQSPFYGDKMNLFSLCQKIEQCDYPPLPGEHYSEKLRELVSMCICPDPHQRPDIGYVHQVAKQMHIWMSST

[7] = target: Serine/threonine-protein kinase Nek6 (Homo sapiens) (UniProt Q9HC98); settings: at 1 µM
[8] = target: Serine/threonine-protein kinase Nek7 (Homo sapiens) (UniProt Q8TDX7); settings: at 0.1 µM
Sequence of Serine/threonine-protein kinase Nek7 (Homo sapiens) (Q8TDX7 whole entry, looked up): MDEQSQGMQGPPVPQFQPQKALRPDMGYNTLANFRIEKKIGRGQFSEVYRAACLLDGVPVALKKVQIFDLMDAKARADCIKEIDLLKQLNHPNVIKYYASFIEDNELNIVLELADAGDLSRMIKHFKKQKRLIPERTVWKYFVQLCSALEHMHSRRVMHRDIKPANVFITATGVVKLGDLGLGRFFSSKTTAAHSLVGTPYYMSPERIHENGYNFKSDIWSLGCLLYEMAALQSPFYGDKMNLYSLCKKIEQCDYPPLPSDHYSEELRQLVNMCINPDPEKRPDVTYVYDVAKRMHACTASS

[9] = target: Serine/threonine-protein kinase Nek7 (Homo sapiens) (UniProt Q8TDX7); settings: at 1 µM
[10] = target: T4, Serine/threonine-protein kinase Nek9 (Homo sapiens) (UniProt Q8TD19); settings: at 0.1 µM;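 further: reported value is the mean percent inhibition of NEK9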
T4 sequence (whole entry): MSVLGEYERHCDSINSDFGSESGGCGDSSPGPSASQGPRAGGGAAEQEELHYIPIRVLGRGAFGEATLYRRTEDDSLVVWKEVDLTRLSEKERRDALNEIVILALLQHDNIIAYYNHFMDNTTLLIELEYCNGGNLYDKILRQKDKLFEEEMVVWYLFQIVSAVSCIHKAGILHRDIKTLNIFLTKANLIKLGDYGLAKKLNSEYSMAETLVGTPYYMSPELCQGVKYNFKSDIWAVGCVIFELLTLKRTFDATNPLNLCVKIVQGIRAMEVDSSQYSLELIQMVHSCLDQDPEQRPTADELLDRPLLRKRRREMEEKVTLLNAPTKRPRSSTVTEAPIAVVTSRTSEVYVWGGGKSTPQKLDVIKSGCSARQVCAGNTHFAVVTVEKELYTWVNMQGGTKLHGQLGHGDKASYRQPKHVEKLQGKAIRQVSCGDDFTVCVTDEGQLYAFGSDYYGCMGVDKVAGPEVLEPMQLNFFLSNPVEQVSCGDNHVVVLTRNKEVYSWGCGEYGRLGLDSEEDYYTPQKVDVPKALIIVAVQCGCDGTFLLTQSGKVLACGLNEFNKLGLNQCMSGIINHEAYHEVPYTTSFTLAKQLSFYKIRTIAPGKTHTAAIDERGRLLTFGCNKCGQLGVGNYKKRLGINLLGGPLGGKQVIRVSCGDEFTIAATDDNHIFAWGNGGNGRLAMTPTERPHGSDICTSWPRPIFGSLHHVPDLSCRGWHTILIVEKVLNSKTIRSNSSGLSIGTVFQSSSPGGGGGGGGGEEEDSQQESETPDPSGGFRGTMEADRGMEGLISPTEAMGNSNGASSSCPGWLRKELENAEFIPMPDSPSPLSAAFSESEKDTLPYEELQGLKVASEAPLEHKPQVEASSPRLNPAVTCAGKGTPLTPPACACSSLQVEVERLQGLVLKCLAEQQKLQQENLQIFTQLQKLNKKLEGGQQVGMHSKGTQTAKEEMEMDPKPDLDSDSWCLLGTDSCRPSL

Structure (SMILES)	inhibition [1]	inhibition [2]	inhibition [3]	inhibition [4]	inhibition [5]	inhibition [6]	inhibition [7]	inhibition [8]	inhibition [9]	inhibition [10]
CC(C)c1ccc2c(c1)NC(=O)/C2=N/Nc1ccc(S(N)(=O)=O)cc1	-1.41%	0.8%	-0.15%	1.08%	0.29%	1.12%	2.08%	-0.24%	1.29%	2.87%
NC(=O)c1cccc(Nc2nccc(Nc3cccc(F)c3)n2)c1	3.29%	2.58%	5.37%	3.22%	1.09%	0.35%	0.89%	2.07%	1.47%	8.72%
CN(C)C(=O)O[C@@H]1CN[C@@H](C#Cc2cc3ncnc(Nc4ccc(OCc5cccc(F)c5)c(Cl)c4)c3s2)C1	-2.71%	1.22%	0.34%	2%	2.88%	0.28%	-0.53%	3.24%	2.3%	0.42%
CCn1c(-c2nonc2N)nc2c(C#CC(C)(C)O)nc(OCCNC)cc21	46.6%	1.96%	2.74%	5.33%	2.6%	2.62%	1.71%	4.06%	9.15%	7.21%
c1ccc(Nc2ncc(-c3ccccc3)o2)cc1	8.49%	2.71%	2.57%	5.93%	0.59%	1.04%	0.47%	3.1%	9.54%	12.2%
O=C1Nc2ccccc2/C1=C/Nc1ccc2[nH]c(=O)[nH]c2c1	23.3%	2.99%	2.85%	5.3%	5.56%	2.8%	4.32%	6.08%	4.96%	9.7%
Cc1ccc2c(-c3ccnc(Nc4ccc5c(c4)OCCO5)n3)c(-c3ccc(C(F)(F)F)cc3)nn2n1	-0.03%	0.53%	1.72%	1.37%	1.37%	0.53%	-0.1%	-0.01%	0%	1.38%
CCS(=O)(=O)c1ccc(OC)c(Nc2nccc(N(C)c3ccc4c(C)n[nH]c4c3)n2)c1	6.37%	2.52%	2.74%	5.67%	3.85%	2.07%	0.72%	2.57%	5.28%	3.29%
CCOc1nccc2c1nc(-c1nonc1N)n2CC	6.4%	5.3%	8.93%	3.98%	7.87%	5.75%	5.08%	2.9%	3.26%	6.44%
Cc1cc(O)cc(C)c1/C=C/c1cncc(C(=O)N(C)C)c1	2.2%	2.11%	5.18%	2.6%	3.87%	2.43%	0.38%	3.87%	4.65%	11.4%
Nc1nccc(-c2c(-c3ccc(F)cc3)ncn2CCCN2CCOCC2)n1	5.9%	2.11%	3.63%	4.66%	5.54%	3.27%	0.28%	5.79%	4.4%	9.19%
CN(c1ccc(NC(=O)Nc2ccc(OC(F)(F)F)cc2)cc1)c1ccnc(Nc2cccc(S(N)(=O)=O)c2)n1	7.75%	0.8%	2.63%	2.68%	3.03%	1.81%	0.14%	1.37%	-1.48%	2.65%
COC(=O)c1ccc2c(c1)C(=Cc1cc(Br)c(O)c(Br)c1)C(=O)N2	13.9%	2.53%	2.21%	4.16%	2.86%	0.58%	2.21%	4.31%	8.9%	6.38%
N#Cc1c(NC(=O)c2ccccc2F)sc2c1CCCC2	-0.39%	1.15%	2.83%	1.03%	3.25%	-4.29%	-1.45%	-2.18%	0.08%	-2.9%
CCn1c(-c2nonc2N)nc2ccc(F)cc21	11%	3.29%	4.51%	6.07%	7.52%	5.03%	5.4%	5.72%	3.91%	5.14%
c1ccc(Cc2nc3ccc(Nc4ncnc5ccccc45)cc3[nH]2)cc1	4.77%	0.8%	6.65%	4.56%	2.85%	3.06%	4.77%	3.7%	3.14%	7.36%
ON=C1CCc2cc(-c3nc(C4CCNCC4)[nH]c3-c3ccncc3)ccc21	2.68%	0.37%	-0.17%	0.86%	1.18%	-0.82%	-3.55%	2.03%	0.72%	4.01%
